G9a inh = qHTS Assay for Inhibitors of Histone Lysine Methyltransferase G9a; AID 504332, 2011; 8.8% of 350,000 active; G9a H3K9 monomethylation, AlphaScreen, 2 h; Potency, µM (top dose mostly 102 µM), inactives show at the highest dose activity, negative = inhibition, actives largely listed as inhibitors; further: on the % scale 0 is the no-effect control and ±100 the full control effect; nearly all actives have a fitted effect of over 75% in size
Target sequence (Q96KQ7 913-1193 limits assumed): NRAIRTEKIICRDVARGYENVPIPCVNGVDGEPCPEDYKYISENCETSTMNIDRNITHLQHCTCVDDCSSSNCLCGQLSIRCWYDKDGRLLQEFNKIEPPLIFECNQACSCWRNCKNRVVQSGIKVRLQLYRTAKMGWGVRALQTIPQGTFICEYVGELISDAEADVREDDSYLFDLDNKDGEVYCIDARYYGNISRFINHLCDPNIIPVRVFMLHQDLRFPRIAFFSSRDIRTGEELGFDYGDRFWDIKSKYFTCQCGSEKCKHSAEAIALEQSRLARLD
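Readings reflect AlphaScreen signal from monomethyl-H3K9 antibody detection. HMT at 20 nM; substrate b-H3K9 500 nM; cofactor SAM 20 uM; 2 h RT reaction; compounds tested as titrations in qHTS with 15 min preincubation.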
HP1b binding inh = HTS for Inhibitors of HP1-beta Chromodomain Interactions with Methylated Histone Tails. Potency, µM (doses to about 114 µM), without a hit: top-dose activity change, negative = inhibition, most hits filed as inhibitors. Chromobox protein homolog 1 (Homo sapiens), P83916. AlphaScreen HP1-beta / biotin-H3K9me3 peptide binding. 0.56% of 390,000 active; further: nearly all actives have a fitted effect of over 70% in size
Target sequence (P83916 whole entry, looked up): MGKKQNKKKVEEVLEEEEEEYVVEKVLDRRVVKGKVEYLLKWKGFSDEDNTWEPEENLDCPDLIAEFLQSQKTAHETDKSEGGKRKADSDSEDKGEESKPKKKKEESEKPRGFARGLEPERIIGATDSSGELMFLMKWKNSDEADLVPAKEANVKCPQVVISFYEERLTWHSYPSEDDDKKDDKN
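HP1-beta protein (50 nM final) preincubated 30 min at room temperature with biotinylated H3(1-18)K9me3 peptide (50 nM) in PBS pH 7.4, 0.01% Tween-20, then compound added for 30 min. AlphaScreen streptavidin donor/nickel chelate acceptor beads (10 ug/mL final), 30 min dark, luminescence read.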
L3MBTL1 block = qHTS Assay for the Inhibitors of L3MBTL1; AID 485360, 2010; AlphaScreen L3MBTL1–H3K9me1 peptide binding; Potency, µM (highest dose often 57.1 µM), for the others: at the top dose activity, negative = inhibition, hits mostly inhibitors; 0.66% of 230,000 active; Lethal(3)malignant brain tumor-like protein 1 (Homo sapiens), Q9Y468; further: on the % scale 0 is the no-effect control and ±100 the full control effect; nearly all actives have a fitted effect of over 60% in size
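L3MBTL1 (50 nM) pre-complexed 30 min with biotinylated H3(1-15)K9me1 peptide (75 nM), then compounds added for 30 min at room temperature; AlphaScreen streptavidin donor/nickel chelate acceptor beads (10 ug/mL final) read after 30 min dark incubation.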
BAZ2B block = qHTS Assay for Inhibitors of BAZ2B. 4.4% of 360,000 active. AlphaScreen BAZ2B-H3K14Ac peptide displacement. Bromodomain adjacent to zinc finger domain protein 2B (Homo sapiens), Q9UIF8. AID 504333, 2011. Potency, µM (titrated, usually from 114 µM), inactives show at the top dose activity change, negative = inhibition, actives largely listed as inhibitors; further: on the % scale 0 is the no-effect control and ±100 the full control effect; nearly all actives have a fitted effect of over 60% in size
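Multi-concentration screen (max 110 uM) measuring displacement of acetylated histone H3 peptide from BAZ2B by AlphaScreen, using 50 nM protein, 50 nM peptide and 10 ug/mL streptavidin donor plus Ni-chelate acceptor beads.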
JMJD2A Tudor = qHTS Assay for Inhibitors of JMJD2A-Tudor Domain. AlphaScreen JMJD2A-Tudor / H3K4me3 peptide binding. Potency, µM (titrated, usually from 114 µM), for the others: at the highest dose activity change, negative = inhibition, most hits filed as inhibitors. 4.4% of 390,000 active. AID 504339, 2011; further: on the % scale 0 is the no-effect control and ±100 the full control effect; nearly all actives have a fitted effect of over 50% in size
An asterisk follows results filed as active; ? = inconclusive; / = not tested or not shown; [ ] = dose if it differs, or a comment. A selection: hits, their analogues and other compounds. The true share with any hit is near 11%. The call rests on the fitted dose curve; in most records, active means well fitted inhibition curve with a large enough effect; inconclusive means small, poorly fitted or top-dose-only effect; inactive means no such curve, though single readings can be large or run the other way. Potency means the concentration at half of the fitted maximal effect.

SMILES	G9a inh	HP1b binding inh	L3MBTL1 block	BAZ2B block	JMJD2A Tudor
COc1ccc(C(=O)C2CCCN(Cc3cn[nH]c3-c3ccccc3)C2)cc1OC (stereo not drawn)	-6%[0.501 µM]	27%	5%	-1%	-18%
COc1ccccc1N1CCN(C(=O)C(C)NC(=O)c2cccc([N+](=O)[O-])c2)CC1 (stereo not drawn)	-6%	11%	/	0%	-7%
c1ccc(N/N=C(\Cc2nc3ccccc3[nH]2)c2ccccc2)cc1	1.4µM*	-18%	-7%	?	?
O=C(O)CCc1nc2cc(C(F)(F)F)ccc2n(Cc2ccccc2)c1=O	7%	53%	/	-12%	-10%
Cc1cc(C)c2nc3nc(C)c(C)cc3c(N)c2c1	50µM*	12%	-12%	-24%	-2%
CC1CCC(C(=O)NC(C(=O)OCC(=O)c2ccc(Br)cc2)C(C)C)CC1 (stereo not drawn)	8%[59 µM]	49%	/	1%	-2%
CCCCCCSc1ccc([C@@H]2[C@@H]3C(=O)N(C)C(=O)[C@@H]3[C@]3(C(=O)OC)CCCCN23)cc1	/	76%	2%	/	-4%
Cc1c(NC(=O)c2cc(-c3cccc(O)c3)on2)c(=O)n(-c2ccccc2)n1C	?	24%	/	-4%	-15%
Cc1ccc(CCNC(=O)c2cc3cc(S(=O)(=O)N4CCCCC4)ccc3n2C)cc1	7%[59 µM]	27%[57 µM]	/	0%	-2%
Cn1ccnc1C(=O)c1ccc(NN)c([N+](=O)[O-])c1	22µM*	-16%	-14%	?	-32%
COC(=O)c1ccc(N)cc1O	1%[59 µM]	20%	/	5%	-16%
Cc1cc2c(cc1S(=O)(=O)CCC(=O)N1CCCC(C)C1)OCC(=O)N2 (stereo not drawn)	-31%[59 µM]	18%	/	-34%	-27%
Nc1nc2nc(SCC(=O)N3CCCc4ccccc43)[nH]c2c(=O)[nH]1	79µM*	/	2%	-7%	/
COc1cccc(-c2nc(CCl)cs2)c1OC	22µM*	60%	-3%	?	50µM*
Cc1ccc(OCCCCNC2CCCC(C)C2C)c(C)c1 (stereo not drawn)	13µM*	?	-6%	22µM*	20µM*
COc1cc(-c2nnc(NC(=O)c3ccco3)o2)cc(OC)c1OC	?	19%	-4%	79µM*	?
CC1C(=O)N2CCCc3cc(S(=O)(=O)NCc4ccccc4Cl)cc1c32 (stereo not drawn)	16%	27%	/	-3%	-17%
O=C(Nc1nc(-c2ccccn2)cs1)c1ccc(Cl)s1	?	33%	?	22µM*	79µM*
COCCn1c(=S)[nH]c2cc(C(=O)NCCCN3CCOCC3)ccc2c1=O	/	69%	5%	?	25µM*
N/C(=N\OC(=O)/C=C/c1ccccc1Cl)c1cccnc1	7%	31%	16%	3%	2%
COc1ccc(C(=O)NC(=S)NNC(=O)c2ccco2)cc1	-8%[12.7 µM]	17%	/	18%	-8%
O=C(CN1C(=O)CCC1=O)Nc1nc(-c2ccccn2)cs1	15%	27%	/	5.6µM*	25µM*
CCOC(=O)c1ccc(NC(=O)c2cn(-c3ccccc3)nc2-c2ccc(OC)c(OC)c2)cc1	18%[59 µM]	54%	/	15%	-28%
CCc1c(O)nc(SCC(=O)N2CCc3cc(OC)c(OC)cc3[C@@H]2C)[nH]c1=O	/	53%	/	-4%	-14%
CN(CCOc1ccccc1)CC(O)COCc1ccccc1F (stereo not drawn)	10µM*	?	/	71µM*	?
c1cn(-c2cc(-c3ccc4c(c3)OCO4)ncn2)cn1	-24%[0.501 µM]	/	/	/	/
Cc1ccc(S(=O)(=O)SCCCSS(=O)(=O)c2ccc(C)cc2)cc1	/	7.1µM*	/	/	2.8µM*
CCOc1ccc(OCC)c(NC(=O)C2CCCN(S(=O)(=O)c3cc(Br)cc4c3N(C(=O)CC)CC4)C2)c1 (stereo not drawn)	-19%[59 µM]	29%	/	0%	-5%

Source: PubChem BioAssay (National Center for Advancing Translational Sciences (NCATS))
